NPC1 prom act: NPC1 promoter activation; Huh7 NPC1 promoter luciferase reporter, 24 h; Potency, µM (doses to about 9.22 µM), actives largely listed as activators; hit rate 2.4% among 320,000; also: nearly all actives have a fitted effect of over 60% in size
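Quantitative HTS used a cell-based reporter: Huh7 cells stably bearing the NPC1 promoter upstream of luciferase were treated with compounds for 24 h, and promoter activation was read as luminescence.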
FLuc counter: inhibits or activates purified firefly luciferase, miR-21 counter-screen. P08659. purified FLuc, Km substrates, luminescence inhibition. Potency, µM (titrated, usually from 57.5 µM), hits mostly inhibitors. hit rate 6.9% among 360,000; also: nearly all actives have a fitted effect of over 55% in size
Target sequence (P08659 whole entry, looked up): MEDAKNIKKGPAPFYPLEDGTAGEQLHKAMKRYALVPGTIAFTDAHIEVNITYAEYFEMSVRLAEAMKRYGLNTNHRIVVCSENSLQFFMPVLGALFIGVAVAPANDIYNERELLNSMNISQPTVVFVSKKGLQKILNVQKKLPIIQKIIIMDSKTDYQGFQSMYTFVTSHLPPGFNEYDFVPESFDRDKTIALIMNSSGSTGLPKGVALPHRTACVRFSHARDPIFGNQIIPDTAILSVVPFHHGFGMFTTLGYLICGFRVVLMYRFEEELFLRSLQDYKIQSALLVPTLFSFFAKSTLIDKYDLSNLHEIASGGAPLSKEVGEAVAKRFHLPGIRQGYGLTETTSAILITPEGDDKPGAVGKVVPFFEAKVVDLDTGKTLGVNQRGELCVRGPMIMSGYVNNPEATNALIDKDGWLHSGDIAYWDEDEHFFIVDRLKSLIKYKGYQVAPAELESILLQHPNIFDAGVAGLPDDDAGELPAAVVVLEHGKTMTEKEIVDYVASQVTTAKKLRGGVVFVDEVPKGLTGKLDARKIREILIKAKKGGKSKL
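Biochemical qHTS of compounds, final roughly 60 µM downward over six points, against 10 nM purified firefly luciferase using Km concentrations of substrates (10 uM D-luciferin, 10 uM ATP) in Tris acetate pH 7.5 buffer; luminescence output.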
ELG1 repair inh: inhibitors of ELG1-dependent DNA repair in HEK293T cells; HEK293T ELG1-luciferase reporter, luminescence, 16 h; DNA damage induced by 5-fluorouridine; Potency, µM (doses to about 46.1 µM), most hits filed as inhibitors; hit rate 2.3% among 330,000; also: nearly all actives have a fitted effect of over 55% in size
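Step one: seed 2,000 cells per well. Step two: pin-transfer compound or DMSO alongside 5-fluorouridine. Step three: incubate 16 hr, 37 °C, 5% CO2. Step four: add ONE-Glo, wait 30 min, read luminescence.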
SMN2 splice enh: SMN2 splice variant enhancement. HEK293 SMN2-luciferase splicing reporter, luminescence, 30-36 h. Potency, µM (highest dose often 46.1 µM), most hits filed as activators. hit rate 2.8% among 210,000. AID 1458; also: nearly all actives have a fitted effect of over 55% in size
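qHTS luciferase splicing reporter: luminescence rises when SMN2 exon 7 is included in transfected HEK293 cells. Compound exposure lasted 30-36 h at 37C, with 4.5 mM final sodium butyrate as control, followed by a ONE-Glo read.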
ELG1 genotox: inducers of genotoxicity in HEK293T ELG1-luciferase cells; HEK293T ELG1-luciferase reporter, luminescence, 16 h; hit rate 1.3% among 330,000; Potency, µM (doses to about 46 µM), actives largely listed as activators; also: nearly all actives have a fitted effect of over 60% in size
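After overnight (16 hr) compound treatment at 37 °C, ELG1-luciferase HEK293T cells were lysed with ONE-Glo; luminescence quantified 30 min later at room temperature.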
Rab9 promoter act: activators of Rab9 promoter; hit rate 2.8% among 320,000; Huh7 Rab9 promoter-luciferase reporter, luminescence, 24 h; AID 485297; Potency, µM (doses to about 9.22 µM), usual class: activators; also: nearly all actives have a fitted effect of over 60% in size
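Measured in stably transfected Huh7 cells bearing a Rab9 promoter–luciferase construct: 24 h compound treatment at 37 °C, followed by luminescence detection.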
Of the large screens only hits and unclear results are named; the others gave an inactive call. The list is not random: actives were taken first. Their share in the collection is about 9.2%. Calls follow the shape of the dose curve; as a rule, active = well fitted curve in the direction sought with a large enough effect; inconclusive = small, poorly fitted or top-dose-only effect, or another doubt; inactive = no such curve, though single readings can be large; an effect the other way counts as inactive or inconclusive.

COC(=O)c1ccc(-n2nnc(-c3nc(-c4ccccc4Cl)no3)c2C)cc1	none (no result: NPC1 prom act, ELG1 repair inh, SMN2 splice enh, ELG1 genotox, Rab9 promoter act)
CCOC(=O)c1cnc2cc(C(F)(F)F)ccc2c1N1CCN(c2cccc(Cl)c2)CC1	none (no result: NPC1 prom act, ELG1 repair inh, ELG1 genotox, Rab9 promoter act)
Cc1c(C(=O)NCc2ccc(Cl)cc2)oc2ccc3c(c12)C(=O)CC(C)(C)O3	FLuc counter inconclusive (no result: NPC1 prom act, ELG1 repair inh, ELG1 genotox, Rab9 promoter act)
CCOc1ccc(/C=C/C(=O)N(CC)CC(=O)Nc2ccc3c(c2)OCCO3)cc1OCC	none (no result: SMN2 splice enh)
CCCCc1nc2cc(C(=O)N3CCCCC3CC(=O)OCC)ccc2o1 (centres undefined)	Rab9 promoter act inconclusive (no result: SMN2 splice enh)
C=CC1=C(C)/C(=C/c2[nH]c(Cc3[nH]c(/C=C4\NC(=O)C(C)=C4C=C)c(C)c3CCC(=O)O)c(CCC(=O)O)c2C)NC1=O	none (no result: NPC1 prom act, FLuc counter, ELG1 repair inh, ELG1 genotox, Rab9 promoter act)
O=C(N/N=C/c1cccnc1)c1ccc2c(c1)OCO2	NPC1 prom act inconclusive, FLuc counter 8.5µM, ELG1 repair inh inconclusive, ELG1 genotox inconclusive, Rab9 promoter act inconclusive (no result: SMN2 splice enh)
Cc1ccc2nc(-c3ccccn3)c(NC3CCCC3)n2c1	ELG1 repair inh inconclusive (no result: SMN2 splice enh)
COc1ccc(C2Nc3ccccc3C(=O)N2c2ccccc2)cc1Cn1cc([N+](=O)[O-])cn1 (centres undefined)	ELG1 repair inh inconclusive
CC(CCc1ccco1)NC(=O)c1cc2c(-c3ccccc3F)nn(C)c2s1 (centres undefined)	ELG1 repair inh 16µM
COc1cc(CN2CCN(Cc3ccc([N+](=O)[O-])cc3)CC2)c([N+](=O)[O-])cc1OC	ELG1 repair inh 18µM
O=C(c1cc2cc(F)ccc2[nH]1)N1CCC(Cc2ccccc2)CC1	FLuc counter inconclusive (no result: SMN2 splice enh)
O=C(Nc1c(C(=O)Nc2cccc(F)c2)oc2ccccc12)c1ccc2c(c1)OCO2	FLuc counter 8.5µM, ELG1 genotox inconclusive
O=C(N/N=C/c1ccc2c(c1)OCO2)c1ccc2c(c1)OCO2	NPC1 prom act 2.2µM, FLuc counter inconclusive, ELG1 repair inh inconclusive, Rab9 promoter act 2.5µM (no result: SMN2 splice enh)
CCOc1cccc(C(=O)Nc2ccncc2)c1	ELG1 repair inh inconclusive
Cc1ccc(-c2nnc(Nc3ccc(OCC(N)=O)cc3)c3ccccc23)cc1S(=O)(=O)N(C)C	FLuc counter inconclusive (no result: NPC1 prom act, ELG1 repair inh, ELG1 genotox, Rab9 promoter act)
COC(=O)Cn1c(=NC(=O)c2ccc3c(c2)OCCO3)sc2ccccc21	FLuc counter 8.49µM (no result: NPC1 prom act, ELG1 repair inh, SMN2 splice enh, ELG1 genotox, Rab9 promoter act)
Cc1cc2c(s1)c1cnn(CC(=O)NCCc3ccccc3)c(=O)c1n2C	none
COc1ccc(C)cc1NC(=O)c1ccc2c(Cl)c3c(nc2c1)CCC3	FLuc counter 1.69µM (no result: NPC1 prom act, ELG1 repair inh, ELG1 genotox, Rab9 promoter act)
Cc1nc2ccc(Oc3ccccc3)cc2s1	FLuc counter 17µM, ELG1 repair inh inconclusive (no result: SMN2 splice enh)
Cc1cc(C)c(CN2CCN(C(=O)Cn3ccc(N)nc3=O)CC2)c(C)c1	none (no result: SMN2 splice enh)
O=C(Nc1ccc(S(=O)(=O)N2CCc3ccccc32)cc1)c1ccco1	ELG1 repair inh 20.6µM
COc1ccc(/C=C/C(=O)c2c(C)nc3ccccn23)cc1	NPC1 prom act inconclusive, FLuc counter 7.57µM, ELG1 repair inh inconclusive, Rab9 promoter act 3.55µM
CCOC(=O)c1oc2ccc3c(c2c1C)C(=O)CC1(CCN(C(=O)OCC)CC1)O3	ELG1 repair inh 20.6µM
Cc1ccc(NC(=O)Nc2cccs2)cc1	NPC1 prom act 2.82µM, FLuc counter 2.39µM, ELG1 repair inh inconclusive, SMN2 splice enh 15.8µM, Rab9 promoter act 2.24µM
COc1ccc2nc(NC(C)=O)sc2c1	NPC1 prom act 2.2µM, FLuc counter 12µM, ELG1 repair inh inconclusive, SMN2 splice enh 14µM, ELG1 genotox inconclusive, Rab9 promoter act 2.5µM
Cc1ccc2[nH]c3c(NCc4ccco4)ncnc3c2c1	FLuc counter 13.5µM, ELG1 repair inh inconclusive
NC1=NC(=Nc2ccc(Cl)cc2)c2ccccc21	FLuc counter 7.6µM
O=C(CSc1ccc2nc(-c3ccccc3)cn2n1)NCC1CCCO1 (centres undefined)	NPC1 prom act inconclusive, FLuc counter 19µM, ELG1 repair inh inconclusive, Rab9 promoter act inconclusive (no result: SMN2 splice enh)
Cc1ccc2cc3c(NC(=O)c4ccco4)nn(CC(C)C)c3nc2c1	none
Cc1sc(NC(=O)CSc2nnc(CCNC(=O)c3cccs3)n2C)nc1-c1ccccc1	ELG1 repair inh 16µM, SMN2 splice enh inconclusive
Cc1cc2nc(N3C(=O)CNC3=S)sc2cc1C	NPC1 prom act 0.45µM, FLuc counter 0.54µM, ELG1 repair inh inconclusive, SMN2 splice enh 4µM, ELG1 genotox 18µM, Rab9 promoter act 0.45µM
CC(=O)NCCC(=O)Nc1nc2ccc(Oc3ccccc3)cc2s1	NPC1 prom act 1.4µM, FLuc counter 6.7µM, ELG1 repair inh inconclusive, ELG1 genotox 3.7µM, Rab9 promoter act 0.89µM (no result: SMN2 splice enh)
Cc1nnc(SCC(=O)Nc2nc(-c3ccc(F)cc3)cs2)[nH]c1=O	FLuc counter 17µM
COc1ccc(NC(=O)c2cc(-c3ccccc3Cl)on2)cc1OC	FLuc counter 7.6µM, ELG1 repair inh inconclusive (no result: SMN2 splice enh)
COC(=O)c1c(C(=O)c2ccc(Br)cc2)n(C)c2ccccc12	none (no result: SMN2 splice enh)
O=C(c1ccc(F)c(F)c1)N1CCCc2ccccc21	none (no result: SMN2 splice enh)
C=CCNC(=O)c1ccc2c3n(nc2c1)-c1ccccc1CO3	NPC1 prom act 0.447µM, FLuc counter 0.675µM, ELG1 repair inh inconclusive, ELG1 genotox inconclusive, Rab9 promoter act inconclusive (no result: SMN2 splice enh)
CC(=O)NC(=O)c1ccc(-c2ccc(Cl)cc2)o1	FLuc counter 5.4µM, ELG1 repair inh inconclusive (no result: SMN2 splice enh)
